Screens deposited in PubChem by several laboratories.
Only some compounds are listed: those with a hit (about 5% of all), similar ones and a draw of the others.
PREPL inh – inhibits the human prolyl oligopeptidase-like enzyme; 0.68% of 320,000 active; AID 2751; Q4J6C6; recombinant PREPL, fluorescence polarization activity-based probe; inhibition, % at 5.96 µM; in the data active = inhibition above about 43%;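 note: 0% = enzyme with DMSO and 100% = wells lacking enzyme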
Target sequence (Q4J6C6 whole entry, looked up): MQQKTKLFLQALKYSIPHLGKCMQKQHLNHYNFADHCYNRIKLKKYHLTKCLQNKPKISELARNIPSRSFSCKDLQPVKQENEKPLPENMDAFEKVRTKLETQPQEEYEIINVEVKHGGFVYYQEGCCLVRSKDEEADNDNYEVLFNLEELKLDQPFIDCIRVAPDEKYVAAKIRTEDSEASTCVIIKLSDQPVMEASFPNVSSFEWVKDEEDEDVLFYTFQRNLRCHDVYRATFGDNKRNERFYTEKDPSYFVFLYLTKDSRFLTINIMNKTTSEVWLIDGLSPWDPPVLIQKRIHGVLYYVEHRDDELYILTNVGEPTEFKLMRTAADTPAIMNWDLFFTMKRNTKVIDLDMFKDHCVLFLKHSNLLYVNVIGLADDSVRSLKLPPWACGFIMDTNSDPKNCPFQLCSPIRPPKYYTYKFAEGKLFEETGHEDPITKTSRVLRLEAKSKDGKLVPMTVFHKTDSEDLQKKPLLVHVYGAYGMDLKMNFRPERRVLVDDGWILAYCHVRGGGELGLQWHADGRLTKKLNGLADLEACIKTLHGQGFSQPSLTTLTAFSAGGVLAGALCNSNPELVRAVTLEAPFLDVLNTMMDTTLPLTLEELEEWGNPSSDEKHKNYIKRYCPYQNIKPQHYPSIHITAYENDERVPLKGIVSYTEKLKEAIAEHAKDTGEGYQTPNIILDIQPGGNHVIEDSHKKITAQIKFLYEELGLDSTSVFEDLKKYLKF
CHT inh – human CHT choline transport inhibition | Q9GZV3 | CHT-expressing cells, membrane potential dye, choline response; active compounds read low | B-score at 10 µM | 0.86% of 310,000 active | AID 488975;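 active = B-score over 3 SD under the library average, and starting fluorescence ratio not unusually high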;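 note: choline stimulus applied at its EC90 after an EC20 pre-addition; B-score computed on integrated fluorescence ratio after choline addition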
ALR H2O2 inh – blocks human ALR sulfhydryl oxidase activity; purified ALR, DTT oxidation, H2O2 HRP-luminol luminescence; P55789; 3.8% of 290,000 active; inhibition, % (no concentration beside the values);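 active = mean replicate inhibition above about 79%, with every replicate also reaching it, limit read from the data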
AI-2 QS modul – Vibrio harveyi AI-2 quorum sensing modulation. activity change, % at 7.5 µM. 0.4% of 300,000 active. Vibrio harveyi JMH597 AI-2 luminescence/OD600 ratio, 9 h; active compounds read low; strain lacks LuxN and CqsS sensors; 0 = neutral-control median; in the data active = activity change below about -75%, passing the limit was not always enough;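 note: luminescence divided by OD600 gain over 9 h not by final OD600 alone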
CHT PAM – human CHT allosteric activation; Q9GZV3; CHT-expressing cells, membrane potential dye, choline EC20; active compounds read high; LV-AA mutant CHT in HEK293 cells; B-score at 10 µM; 0.49% of 310,000 active; AID 488977;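 active = initial fluorescence not abnormally high and integrated response B-score, plate-corrected, over 3 SD above library mean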
An asterisk follows results filed as active; i = inactive; nt = no result given.

SMILES | PREPL inh | CHT inh | ALR H2O2 inh | AI-2 QS modul | CHT PAM
Cc1ccc(Sc2ccc(NC(=O)CCl)cc2)cc1C | -2 | i | 98* | 36 | i
C[C@@H]1CN([C@@H](C)CO)C(=O)c2cc(NC(=O)CCN3CCOCC3)ccc2O[C@@H]1CN(C)C(=O)Nc1ccccc1 | 2 | nt | -1 | nt | nt
Cc1ccc(/C=C/C(=O)c2ccccc(=O)c2O)cc1C | 8 | i | 96* | 3 | i
COc1ccc(CNCCC(c2ccc(F)cc2)c2ccc(OC(C)C)cc2)cc1OC (centres undefined) | -2 | i | -4 | 19 | i
Cn1nnnc1Sc1ncnc2scc(-c3ccc[nH]3)c12 | 15 | nt | 94* | nt | nt
CC(C)(C)OC(=O)NCCCCCc1nnc(SCc2ccccc2F)o1 | 11 | i | 1 | 14 | i
COC(=O)/C=C1\N/C(=N\c2nc(C)cc(C)n2)N(c2ccccc2)C1=O | -2 | i | 97* | 3 | i
CC(=O)Oc1ccc(-c2csnn2)cc1 | 13 | i | 42 | 22 | i
COc1ccccc1Nc1nc(N)nc(CN2CCc3ccccc3C2)n1 | 5 | i | -11 | 1 | i
O=C(/C=C\Nc1ccc2c(c1)OCO2)c1cccs1 | 4 | i | 96* | 68 | i
Cc1[nH]c2ccccc2c1C(C[N+](=O)[O-])c1cccc(O)c1 (centres undefined) | 3 | i | 98* | -6 | i
COc1cc([N+](=O)[O-])cc(/C=N/NC(=O)c2cncc(Br)c2)c1O | -5 | i | 8 | -36 | i
CSC(=NC#N)N1CCN(c2ccccc2)CC1 | 4 | i | 76* | -3 | i
COc1ccc(Br)cc1CNc1ccc2[nH]c(=O)[nH]c2c1 | 16 | i | 99* | 5 | i
COc1cc(C(=O)Nc2c(C(=O)O)[nH]c3ccc(C)cc23)cc(OC)c1OC | nt | i | 96* | 52 | i
CCC(Oc1ccccc1)C(=O)Nc1cc(C)on1 (centres undefined) | -1 | i | 4 | -2 | i
Cc1ccccc1C([O-])=Nc1ccc[n+](-c2nc3ccccc3nc2NS(=O)(=O)c2ccccc2)c1 | 7 | i | 89* | 4 | i
NCCSc1c(-c2ccccc2)[nH]c2ccccc12 | 35 | i | 97* | 36 | i
Cc1ccc(NC(NC(=O)c2cccs2)C(Cl)(Cl)Cl)cc1C (centres undefined) | -9 | i | 67 | -17 | i
Cc1ccc(OCC(=O)NCCN2CCOCC2)cc1C | 2 | i | 87* | 34 | i
CCOc1cc2[nH]c(=S)n(CCCC(=O)NCc3ccccn3)c(=O)c2cc1OCC | 19 | i | 21 | 15 | i
COc1ccc(-n2cc(-c3ccccc3)[nH]c2=S)c(OC)c1 | 6 | i | 90* | 18 | i
CCOCCCNC(=O)CN(c1cc([N+](=O)[O-])ccc1OC)S(C)(=O)=O | 3 | i | -19 | 15 | i
CN(CC(=O)O)S(=O)(=O)c1ccc2c(c1)NC(=O)CC(=O)N2 | -2 | i | 0 | 2 | i
CCOc1cc(CNCC(O)c2ccccc2)cc(Cl)c1OC (centres undefined) | -13 | i | 99* | 13 | i
SMILES | PREPL inh | CHT inh | ALR H2O2 inh | AI-2 QS modul | CHT PAM
COC(=O)C1(Cc2ccc(O)c(CC3OC3(C)C)c2)OC(=O)C(O)=C1c1ccc(O)cc1 (centres undefined) | 0 | nt | 98* | 10 | i
O=C(c1ccccc1Br)N1CCc2c([nH]c3ccccc23)C1 | 18 | i | 83* | 16 | i
Cc1ccc(NC(NC(=O)c2cccnc2)C(Cl)(Cl)Cl)cc1 (centres undefined) | -15 | i | 99* | 8 | i
COc1ccccc1N1C(=O)CC(N2CCc3ccccc32)C1=O (centres undefined) | -2 | i | 41 | 19 | i
O=C1c2cccc3cccc(c23)C(=O)C1(O)O | 6 | i | 99* | 13 | i
O=C(COC(=O)c1ccc(N2CCCC2=O)cc1)c1ccccc1 | 3 | i | -2 | 41 | i
Oc1oc(-c2ccco2)nc1C=Nc1cccc(Cl)c1 | 12 | i | 96* | 37 | i
Oc1ccc(/C=N/n2c(-c3ccco3)csc2=Nc2cccnc2)c(O)c1 | 33 | i | 30 | 13 | i
COc1cc(N(Cc2ccccc2)Cc2ccccc2)c2ncn(C(C)C)c2c1 | -2 | nt | 10 | nt | nt
Cc1cc(O)ccc1NC(=O)c1ccccc1 | 3 | i | 99* | 7 | i
Cn1cnnc1SCC(=O)c1ccc(O)c(O)c1 | 1 | i | 99* | 5 | i
Cc1ccc(C(=O)NCCc2nnc3ccc(SCC(=O)Nc4ccc(C)cc4C)nn23)cc1 | 5 | i | -6 | 13 | i
CCN(CC)c1ccc2cc(NC(=O)CCC(=O)O)c(=O)oc2c1 | 2 | i | 99* | 30 | i
COc1ccc(CCC(=O)N(C)CC(=O)Nc2ccc(N3CCOCC3)cc2)cc1 | -1 | i | 94* | nt | i
COCCOC(=O)C1=C(C)NC2=C(C(=O)CCC2)C1c1ccc2c(c1)OCO2 (centres undefined) | 8 | i | -3 | -8 | i
CCCCCOc1ccc(C(=O)CCC(=O)N2CCCC2)cc1 | -6 | i | -1 | 10 | i
Oc1c(I)cc(Cl)c2cccnc12 | 2 | i | nt | -108* | i
COC(=O)Cc1c(C)c2ccc(OC(=O)c3ccccc3)cc2oc1=O | 17 | i | 98* | 33 | i
Cc1nc(Cl)cc(N/N=C/c2ccc(O)cc2)n1 | 6 | i | 99* | 0 | i
O=C(CN1CCOCC1)Nc1scc2c1c(=O)oc1ccccc12 | -4 | i | nt | 10 | i
CN(C(=O)Nc1ccc(Cl)cc1Cl)C1CCCC1 | -2 | i | 0 | 13 | i
CCNC(=S)Nc1cc(-c2ccc(Cl)cc2)[nH]n1 | -3 | i | 97* | -59 | i
Cc1cc2n(n1)C(c1sccc1C)Nc1ccccc1-2 (centres undefined) | 5 | i | 91* | 17 | i
CCN(CC(=O)NCc1ccc(F)cc1)C(=O)/C=C/c1ccco1 | -5 | i | 88* | -4 | i
O=C(NCc1ccccc1)C12CC3CC(CC(Br)(C3)C1)C2 | 1 | i | -3 | 28 | i
SMILES | PREPL inh | CHT inh | ALR H2O2 inh | AI-2 QS modul | CHT PAM
O=C(CSc1ccccc1)Nc1cccc(NC(=O)c2ccco2)c1 | -25 | i | -8 | 17 | i
NC(=O)NC(=O)C(Nc1ccc(N2CCCCC2)cc1)c1ccccc1 (centres undefined) | 16 | i | 99* | -1 | i
OCc1ccc(-c2nn(Cc3ccccc3)c3ccccc23)o1 | 0 | i | 92* | -12 | i
O=C1Nc2ccccc2N=C(c2ccccc2)c2ccccc21 | 7 | i | 83* | 12 | i
CCOc1ccccc1N1C(=O)CC(Nc2ccc(N3CCOCC3)cc2)C1=O (centres undefined) | 13 | i | 98* | 14 | i
Cc1ccc(C(=O)Nc2nc(-c3ccc([N+](=O)[O-])cc3)cs2)o1 | -1 | i | 98* | 2 | i
